CHRM1 PAM – human M1 muscarinic receptor positive allosteric modulators, primary screen, CHO-K1 cells, Fluo-8 calcium fluorescence, 1536-well; AID 588819, 2011; activation, % at 3 µM; CHO-K1 hM1, ACh EC20; 0% = ACh EC20, 100% = maximal ACh; actives 0.088% (n = 360,000); Muscarinic acetylcholine receptor M1 (Homo sapiens), P11229; in the data active = activation above about 19%, passing the limit was not always enough
Target sequence (P11229 whole entry, looked up): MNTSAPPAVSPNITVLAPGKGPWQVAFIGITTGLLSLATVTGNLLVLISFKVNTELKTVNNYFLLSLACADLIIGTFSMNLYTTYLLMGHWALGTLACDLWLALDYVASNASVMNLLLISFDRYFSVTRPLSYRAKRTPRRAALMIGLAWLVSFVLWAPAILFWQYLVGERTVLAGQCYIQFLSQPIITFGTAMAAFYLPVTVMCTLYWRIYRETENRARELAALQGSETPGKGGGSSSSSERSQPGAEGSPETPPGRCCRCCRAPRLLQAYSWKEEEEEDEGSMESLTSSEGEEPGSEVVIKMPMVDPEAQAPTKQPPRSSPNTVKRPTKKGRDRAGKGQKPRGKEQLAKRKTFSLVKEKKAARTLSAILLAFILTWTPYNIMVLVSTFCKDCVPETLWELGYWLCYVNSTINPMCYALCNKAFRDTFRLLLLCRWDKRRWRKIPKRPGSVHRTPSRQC
CHRM1 antagonist – human M1 muscarinic receptor antagonists, primary screen, CHO-K1 cells, Fluo-8 calcium fluorescence, 1536-well; Muscarinic acetylcholine receptor M1 (Homo sapiens), P11229; CHO-K1 hM1, ACh EC80 antagonist; inhibition, % at 3 µM; actives 1.3% (n = 360,000);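 active = percent inhibition above its own plate's cutoff, namely the mean of that plate's compound wells plus 3 SD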;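 note: peak over basal fluorescence ratio during 140 s after agonist addition; 0% = ACh EC80 plus DMSO and 100% = DMSO alone without agonist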
CHO-K1 Ca antag – M1 antagonist counterscreen hit in parental CHO-K1 cells; ATP-induced calcium, Fluo-8 fluorescence; inhibition, % at 3 µM; actives 0.6% (n = 360,000); AID 602250;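 active = inhibition above a per-plate cutoff, the plate's mean sample inhibition plus 3 SD, cut at about 24% in these data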;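 note: 0% = DMSO plus EC80 ATP and 100% = DMSO alone without ATP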
M1 ag parental – counter-screen for M1 agonists: effect in parental CHO-K1 cells; actives 0.48% (n = 360,000); activation, % at 3 µM; Fluo-8 calcium fluorescence; scaled to maximal ATP response, vehicle zero; in the data active = activation above about 15%;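 note: untransfected CHO-K1 host cells lacking M1 receptor as counterscreen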
CHO-K1 Ca PAM – nonselective calcium activators in parental CHO-K1 cells, primary screen, counter-screen for M1 PAM project, cell-based, Fluo-8 calcium fluorescence, full deck, 1536-well; actives 0.02% (n = 360,000); activation, % at 3 µM; ATP EC20; 0% at ATP EC20, 100% at ATP max;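 active = activation above the run cutoff, the mean activation of all test compounds plus 3 SD, cut at about 40% in these data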;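 note: peak over basal fluorescence ratio in a 140 s read after ATP addition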
M1 ag – human M1 muscarinic receptor agonists, primary screen, Fluo-8 calcium fluorescence, CHO-K1 cells, HTS. Muscarinic acetylcholine receptor M1 (Homo sapiens), P11229. CHO-K1 hM1, agonist mode; 0% DMSO, 100% acetylcholine EC100. activation, % at 3 µM. actives 0.33% (n = 360,000). AID 588814, 2011;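 active = activation above the run's mean compound activation plus 3 SD, cut at about 16% in these data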;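 note: peak over basal fluorescence ratio within a 140 s kinetic read after compound addition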
* hit, by the source's call. An excerpt weighted towards active compounds, which were near 2.3% of everything screened.

N#Cc1c(Nc2ccccc2)sc(C(=O)C2CC2)c1N was read as CHRM1 PAM 6, CHRM1 antagonist -3, CHO-K1 Ca antag -9, M1 ag parental 0, CHO-K1 Ca PAM 16 and M1 ag -1.
Screening COc1ccc(C(Cl)=C(C=O)c2ccc(OC)c(OC)c2)cc1OC returned CHRM1 PAM 20, CHRM1 antagonist -1, CHO-K1 Ca antag -2, M1 ag parental 0, CHO-K1 Ca PAM 13 and M1 ag 18*.
Screening CCC(C)(C#CCN1CCCCC1)OC(C)=O (centres undefined) returned CHRM1 PAM -23, CHRM1 antagonist 22, CHO-K1 Ca antag 1, M1 ag parental 0, CHO-K1 Ca PAM 4 and M1 ag -13.
CCC(=O)NCCc1nc2cc(NC(=O)c3ccccc3Cl)ccc2n1C was read as CHRM1 PAM 30*, CHRM1 antagonist -24, CHO-K1 Ca antag -10, M1 ag parental 1, CHO-K1 Ca PAM 5 and M1 ag 3.
`O=C(CN1C(=O)c2ccccc2S1(=O)=O)NCc1ccc(F)cc1` gave CHRM1 PAM 7, CHRM1 antagonist -11, CHO-K1 Ca antag 63*, M1 ag parental 1, CHO-K1 Ca PAM 1 and M1 ag 4.
For COc1cccc(N2CCN(C(=S)NCc3ccco3)CC2)c1 the results were CHRM1 PAM 12, CHRM1 antagonist 1, CHO-K1 Ca antag 26*, M1 ag parental 0, CHO-K1 Ca PAM -3 and M1 ag -1.
For CCOc1cc(C2C(C#N)=C(N)SC(N)=C2C#N)ccc1OCCN1CCOCC1 the results were CHRM1 PAM 3, CHRM1 antagonist 0, CHO-K1 Ca antag 7, M1 ag parental 0, CHO-K1 Ca PAM -2 and M1 ag -10.
For Cc1ccc(NC(=O)C2C3C=CC4(O3)C2C(=O)N(CCCN2CCCCC2)C4C(=O)NC2CCCCC2)cc1C (centres undefined) the results were CHRM1 PAM -4, CHRM1 antagonist 16, CHO-K1 Ca antag 5, M1 ag parental 0, CHO-K1 Ca PAM -8 and M1 ag -2.
For COc1ccc2ccccc2c1-c1sc(Nc2ccccc2)n[n+]1-c1ccc(F)cc1 the results were CHRM1 PAM -20, CHRM1 antagonist 28, CHO-K1 Ca antag -9, M1 ag parental 16*, CHO-K1 Ca PAM -3 and M1 ag 7.
`CCN(CC)CC(=O)NCC1(c2ccccc2)CCCC1` gave CHRM1 PAM -27, CHRM1 antagonist 66*, CHO-K1 Ca antag 7, M1 ag parental 0, CHO-K1 Ca PAM -6 and M1 ag -8.
For CCCCCNCc1ccc(Br)cc1 the results were CHRM1 PAM 3, CHRM1 antagonist 5, CHO-K1 Ca antag 0, M1 ag parental 1, CHO-K1 Ca PAM -11 and M1 ag 7.
C/C=C(/C)C(=O)OC1CC(C)(C)C[C@H]2C3=CC[C@@H]4[C@@]5(C)CCC(O[C@@H]6O[C@@H](C(=O)O)[C@@H](O)C(O[C@@H]7OC[C@H](O)[C@@H](O)[C@@H]7O[C@@H]7OC(CO)C(O)[C@@H](O)[C@@H]7O)C6O[C@@H]6OC(CO)C(O)C(O)C6O)[C@@](C)(CO)[C@@H]5CC[C@]4(C)[C@]3(C)CC(O)[C@@]12CO (some centres undefined) was read as CHRM1 PAM -36, CHRM1 antagonist 73*, CHO-K1 Ca antag 49*, M1 ag parental 67*, CHO-K1 Ca PAM -22 and M1 ag 62*.
Screening CCN1CCN(c2ccc(S(=O)(=O)N3CCOCC3)cc2NC(=O)c2cc(F)c(F)c(F)c2F)CC1 returned CHRM1 PAM 0, CHRM1 antagonist -7, CHO-K1 Ca antag -7, M1 ag parental 0, CHO-K1 Ca PAM 11 and M1 ag -8.
`Cc1c(OCc2ccccc2)cccc1OCc1ccccc1` gave CHRM1 PAM 4, CHRM1 antagonist -4, CHO-K1 Ca antag -5, M1 ag parental 0, CHO-K1 Ca PAM -10 and M1 ag 0.
O=C(CCNS(=O)(=O)c1cccc2nsnc12)N1CCN(c2ccccn2)CC1 was read as CHRM1 PAM -22, CHRM1 antagonist 89*, CHO-K1 Ca antag 0, M1 ag parental 1, CHO-K1 Ca PAM 16 and M1 ag -5.
`CCOC(=O)Nc1ccc2c(c1)N(C(=O)CN(C)C)c1ccccc1S2` gave CHRM1 PAM -15, CHRM1 antagonist 7, CHO-K1 Ca antag -7, M1 ag parental 1, CHO-K1 Ca PAM 27 and M1 ag -8.
Screening CC(C)NS(=O)(=O)c1ccc(CCC(=O)N2CCCC2)cc1 returned CHRM1 PAM 8, CHRM1 antagonist 1, CHO-K1 Ca antag 24*, M1 ag parental -1, CHO-K1 Ca PAM -16 and M1 ag -3.
O=S(=O)(c1ccc(Oc2ccc(S(=O)(=O)N(CCO)CCO)cc2)cc1)N(CCO)CCO was read as CHRM1 PAM 12, CHRM1 antagonist -6, CHO-K1 Ca antag -2, M1 ag parental 0, CHO-K1 Ca PAM 17 and M1 ag -5.
Screening CNc1ccc(-c2cccc(C#N)c2)cn1 returned CHRM1 PAM 0, CHRM1 antagonist -3, CHO-K1 Ca antag 1, M1 ag parental 0, CHO-K1 Ca PAM 3 and M1 ag -4.
Screening COc1ccc(CCNc2ncnc3sccc23)cc1OC returned CHRM1 PAM -14, CHRM1 antagonist 40*, CHO-K1 Ca antag 34*, M1 ag parental 17*, CHO-K1 Ca PAM -5 and M1 ag 0.
`O=C(Nc1ccc(Cl)cc1)c1ccc(OCC2CCCO2)cc1` (centres undefined) gave CHRM1 PAM -1, CHRM1 antagonist 10, CHO-K1 Ca antag 9, M1 ag parental 26*, CHO-K1 Ca PAM 2 and M1 ag -3.
O=C(Cc1ccccc1F)Nc1cc(S(=O)(=O)N2CCCCC2)ccc1N1CCOCC1 was read as CHRM1 PAM 2, CHRM1 antagonist -7, CHO-K1 Ca antag -1, M1 ag parental 1, CHO-K1 Ca PAM -1 and M1 ag -3.
Cc1nn(Cc2ccccc2)c(C)c1NC(=O)Cn1nc([N+](=O)[O-])c(Cl)c1C was read as CHRM1 PAM 0, CHRM1 antagonist -4, CHO-K1 Ca antag -24, M1 ag parental 1, CHO-K1 Ca PAM 10 and M1 ag -2.
For O=S(=O)(c1ccc(Cl)nc1)N1CCC(Cc2ccccc2)CC1 the results were CHRM1 PAM 7, CHRM1 antagonist -12, CHO-K1 Ca antag -15, M1 ag parental 1, CHO-K1 Ca PAM 7 and M1 ag -2.
Screening O=S(=O)(NC1CCCC1)c1ccc(S(=O)(=O)N2CCc3ccccc32)cc1 returned CHRM1 PAM -15, CHRM1 antagonist 25, CHO-K1 Ca antag 7, M1 ag parental 16*, CHO-K1 Ca PAM 4 and M1 ag -3.
For COc1ccc(-c2csc(N(CCCN(C)C)C(=O)c3ccccc3Cl)n2)cc1 the results were CHRM1 PAM -28, CHRM1 antagonist 53*, CHO-K1 Ca antag -16, M1 ag parental 3, CHO-K1 Ca PAM 11 and M1 ag -9.

Bioassay records deposited in PubChem by The Scripps Research Institute Molecular Screening Center.
